Assay outcomes: PubChem BioAssay, several laboratories
Hits are enriched below; roughly 3.2% of the tested compounds scored in any of these assays.
Rce1 inhib: inhibitors of yeast Ras-converting enzyme | yeast membranes, quenched prenylated peptide cleavage fluorescence | AID 2563 | calls only | hit rate 0.27% among 290,000 | Q03530;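 active = fall in fluorescence gain of 50% or more versus controls, with final raw signal at or below 3038400; inconclusive = same 50% fall but final raw signal above 3038400; inactive = fall in fluorescence gain under 50%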;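 also: plate controls were neutral control wells for no effect and wells lacking membranes for full effect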
CHT inh: human CHT choline transport inhibition | Q9GZV3 | CHT-expressing cells, membrane potential dye, choline response; stronger effect = lower value | B-score at 10 µM | hit rate 0.86% among 310,000;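 active = B-score over 3 SD under the library average, and starting fluorescence ratio not unusually high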;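 also: choline stimulus applied at its EC90 after an EC20 pre-addition; B-score computed on integrated fluorescence ratio after choline addition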
Kir21 inh: Kir2.1 (mouse) channel inhibition; P35561; HEK293-Kir2.1, FluxOR thallium flux fluorescence; stronger effect = lower value; B-score at 10 µM; hit rate 0.85% among 310,000;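 active = fluorescence ratio B-score at or below minus 3 SD of library scores, with starting-brightness B-score within 2 SD, cut at about -4.2 in these data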;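 also: channel flux triggered by added potassium and thallium sulfate stimulus; B-score of peak minus minimum fluorescence over baseline after thallium stimulus; more negative B-score means stronger Kir2.1 block with less thallium influx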
CHT PAM: allosterically activates the human high affinity choline transporter | Q9GZV3 | CHT-expressing cells, membrane potential dye, choline EC20; stronger effect = higher value; LV-AA mutant CHT in HEK293 cells | B-score at 10 µM | hit rate 0.49% among 310,000 | AID 488977;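 active = initial fluorescence not abnormally high and integrated response B-score, plate-corrected, over 3 SD above library mean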
TMEM16A act: mouse TMEM16A channel activation, primary screen; HEK293 TMEM16A/YFP-H148Q/I152L, iodide quench fluorescence; stronger effect = lower value; hit rate 0.3% among 340,000; B-score at 10 µM;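 active = fluorescence-ratio B-score plate-corrected deviation score at least 3 library SD below zero, with starting fluorescence score within 5 deviations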;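 also: channel opened by trigger with iodide after compound preincubation; score built on the fluorescence ratio of max minus min over baseline; more negative score means more quench and so TMEM16A activation or potentiation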
Target sequence (Q8BHY3 whole entry, looked up): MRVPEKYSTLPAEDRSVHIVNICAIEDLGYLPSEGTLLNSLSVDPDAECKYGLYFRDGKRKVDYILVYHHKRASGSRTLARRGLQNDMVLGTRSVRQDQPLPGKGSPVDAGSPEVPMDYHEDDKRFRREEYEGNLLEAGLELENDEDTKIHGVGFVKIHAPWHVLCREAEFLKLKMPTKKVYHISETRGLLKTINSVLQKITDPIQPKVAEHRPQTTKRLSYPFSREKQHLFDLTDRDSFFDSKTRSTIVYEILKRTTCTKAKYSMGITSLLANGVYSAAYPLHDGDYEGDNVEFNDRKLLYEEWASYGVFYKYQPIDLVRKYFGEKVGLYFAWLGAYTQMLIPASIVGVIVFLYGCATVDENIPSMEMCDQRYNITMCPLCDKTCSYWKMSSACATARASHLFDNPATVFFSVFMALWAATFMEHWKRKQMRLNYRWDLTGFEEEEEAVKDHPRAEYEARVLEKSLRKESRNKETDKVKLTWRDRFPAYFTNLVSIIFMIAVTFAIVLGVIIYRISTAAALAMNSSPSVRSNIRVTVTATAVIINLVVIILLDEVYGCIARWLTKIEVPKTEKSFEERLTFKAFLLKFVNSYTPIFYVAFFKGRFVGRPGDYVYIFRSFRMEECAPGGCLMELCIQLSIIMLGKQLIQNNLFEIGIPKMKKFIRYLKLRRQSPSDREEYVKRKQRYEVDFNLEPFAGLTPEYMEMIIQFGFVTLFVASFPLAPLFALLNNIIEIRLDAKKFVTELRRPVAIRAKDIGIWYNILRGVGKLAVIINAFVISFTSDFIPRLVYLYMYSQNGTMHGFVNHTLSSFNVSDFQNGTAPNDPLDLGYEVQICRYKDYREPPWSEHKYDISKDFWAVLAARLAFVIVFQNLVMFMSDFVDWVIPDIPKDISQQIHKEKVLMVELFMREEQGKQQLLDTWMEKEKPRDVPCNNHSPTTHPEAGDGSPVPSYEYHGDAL
ANO1 block: blocks the mouse calcium-activated chloride channel TMEM16A; Q8BHY3; HEK293 TMEM16A/YFP iodide influx fluorescence, ionomycin; normalized B-score (activity score, 25-100; higher = stronger inhibition) at 10 µM; hit rate 1.2% among 310,000;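 active = ratio plate-corrected score three or more library SD toward inhibition, starting fluorescence score within five deviations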;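 also: score derived from kinetic fluorescence span divided by baseline fluorescence per well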
CHT act confirm: confirmation of human choline transporter (CHT) activators. hit rate 91% among 2,500. CHT-expressing cells, membrane potential dye fluorescence (FDSS); % of choline EC20–EC90 response window; HEK293 expressing CHT LV-AA mutant; choline added at its EC20. activation, % at 10 µM. AID 504833. shares compounds with CHT PAM;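 active = primary screen active, with duplicate mean activation above negative control mean plus 3 SD, cut at about 11% in these data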
HEK293 MP dye: activity in parental HEK293 cells lacking CHT | shares compounds with CHT PAM | membrane potential dye fluorescence (FDSS); measured after EC20 choline addition | ratio readout change at 10 µM, hits read low | hit rate 62% among 2,500;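 active = duplicate-averaged ratio beyond 3 SD from buffer wells, up or down, though filed actives are nearly all decreases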
Starred values were filed as active, the others as inactive; i = inactive; ? = inconclusive; . = no result given.

SMILES | Rce1 inhib | CHT inh | Kir21 inh | CHT PAM | TMEM16A act | ANO1 block | CHT act confirm | HEK293 MP dye
O=C(Nc1ccc2nccnc2c1)c1cnccn1 | i | i | -0.12 | 7.5* | i | i | 53* | -58*
COc1ccc(C(C)=O)cc1CN(c1ccccc1OC)S(=O)(=O)c1cccs1 | i | i | 1.6 | i | i | i | . | .
COc1ccc(CC(=O)NNC(=O)COc2ccc(C)cc2)cc1S(=O)(=O)N1CCOCC1 | i | i | 6.7e-16 | i | i | i | . | .
CC(=O)C[C@H](O)CC(=O)[C@H]1OC(=O)CC/C=C\Cc2ccccc21 | . | . | . | . | i | . | . | .
CC(Oc1ccc(F)cc1)C(=O)Nc1cc(S(=O)(=O)N2CCCCC2)ccc1N1CCOCC1 (configuration not stated) | i | i | 1.4 | i | i | i | . | .
CCc1cc2c(NCC(=O)O)ncnc2s1 | . | i | 1.3 | i | i | i | . | .
CCCC(=O)N1c2ccccc2C(=C2SC(C(=O)OC)=C(C(=O)OC)S2)C(=S)C1(C)C | i | i | -0.38 | i | i | i | 20* | i
CNC(=S)Nc1cc(S(=O)(=O)Nc2cc(Cl)ccc2Cl)ccc1N1CCCC1 | i | i | -0.3 | i | i | i | 14* | i
Cc1cccc(Nc2nc(Cl)ncc2F)c1C | i | i | -0.53 | i | i | i | . | .
c1cncc(-c2nc(N3CCOCC3)c3ccccc3n2)c1 | . | i | -0.05 | 8.1* | i | i | 53* | -49*
CCc1cc(Br)ccc1NC(=S)NCCc1ccccc1 | i | i | -7.9* | i | i | i | 12* | i
O=C1CCCCCCCCCC/C(=N\O)CCCO1 | i | i | -1.8 | i | i | i | 14* | i
O=[N+]([O-])c1ccccc1CSc1nnc2ccccn12 | i | i | 0.04 | i | i | i | . | .
O=C(N[C@@H](Cc1c[nH]c2ccccc12)C(=O)O)c1ccc(Cl)cc1 | i | i | -0.79 | i | i | i | . | .
Cc1cc(C)n2nc(C(=O)Nc3nccs3)nc2n1 | i | i | -1.9 | i | i | i | 54* | -27*
Cn1ncc2c(NCc3cccc(C(F)(F)F)c3)c(C(=O)O)cnc21 | i | i | 0.52 | i | . | i | . | .
O=C(CCC(=O)N1CCN(c2ccccc2)CC1)Nc1nnc(C2CCCCC2)s1 | i | i | -3 | i | i | i | . | .
CSc1nc2ccsc2c(=O)n1-c1ccccc1 | i | i | -0.04 | i | i | i | . | .
Cn1c(=N)n(CC(=O)c2ccc(Br)s2)c2ccccc21 | i | i | 2.4 | i | i | i | . | .
Cc1sc2ncnc(NCCCn3ccnc3)c2c1C | i | i | -1.5 | i | i | i | 48* | -51*
COc1ccc(C2=CSC3=NCCN23)cc1F | i | i | . | 7.2* | i | i | 47* | -55*
Cc1ccc(NC(=O)c2cc(S(=O)(=O)N3CCOCC3)c(Br)s2)cc1 | i | i | 0.88 | i | i | i | . | .
CCCCNC(=O)c1cn(CC)c2ccc(S(=O)(=O)N3CCCC3)cc2c1=O | i | i | -0.62 | i | i | i | . | .
COc1ccc(-c2nc3cccc(C)n3c2NCC2CCCO2)cc1O (configuration not stated) | i | i | -1 | i | i | i | 54* | -57*
CCCNC(=O)COC(=O)c1cc(-c2ccc(OC)cc2)nc2ccccc12 | i | i | 0.1 | i | i | i | . | .
CCc1cc(=O)oc2cc(C)cc(OC(C)C(=O)NC3CCN(Cc4ccccc4)CC3)c12 (configuration not stated) | i | i | -1 | i | i | i | 54* | -45*
Cc1cc(NS(=O)(=O)c2ccc(NC(=O)c3ccc(Cl)cc3[N+](=O)[O-])cc2)no1 | i | i | -0.55 | i | i | i | . | .
Cc1ccc(C)c(C(=O)OCC(=O)N(C)c2ccccc2)c1 | i | i | -1.2 | i | i | i | . | .
COc1ccc2c3c(cccc13)C(=O)N(O)C2=O | i | i | -0.33 | i | i | i | 41* | -30*
